The list is not random: actives were taken first. Their share in the collection is about 5.2%.
Tau ThT inhib = tau fibrillization inhibition (ThT binding) | recombinant tau K18 P301L, heparin-induced fibrillization, ThT fluorescence | P10636 | AID 1460 | 2.1% of 270,000 active | Potency, µM (top dose mostly 57.4 µM), without a hit: top-dose activity, negative = inhibition, most hits filed as inhibitors; further: potency means the concentration at half of the fitted maximal effect; nearly all actives have a fitted effect of over 55% in size
Target sequence (P10636 561-689 P618L limits assumed): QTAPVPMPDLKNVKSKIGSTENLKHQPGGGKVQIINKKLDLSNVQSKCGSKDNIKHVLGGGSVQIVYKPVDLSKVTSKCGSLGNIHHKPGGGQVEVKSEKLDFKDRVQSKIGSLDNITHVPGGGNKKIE
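Fibril formation assay: tau K18 P301L at 15 uM with trace Alexa 594 label, heparin inducer 20 uM, pH 7 sodium acetate buffer, 37 C for 6 hr; endpoint ThT signal.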
Tau fluor cs = counter-screen for tau fibril formation inhibitors | Potency, µM (titrated, usually from 57.7 µM), without a hit: at the top dose activity change, negative = decrease | AID 1463 | tau K18 P301L Alexa594 fluorescence, heparin fibrillization | 0.93% of 280,000 active; further: potency means the concentration at half of the fitted maximal effect; nearly all actives have a fitted effect of over 55% in size
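Human tau K18 P301L (15 uM unlabeled, 0.24 uM Alexa 594-labeled) in 100 mM sodium acetate pH 7 with 20 uM heparin, 6 hr at 37 C. ThT 30 uM added, 1 hr ambient; Alexa 594 FP and total fluorescence read at 555/632 nm.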
Sfp inh = Sfp phosphopantetheinyl transferase inhibition; 3.5% of 310,000 active; Biochemical Sfp PPTase activity, qHTS; Q9F4F7; Potency, µM, inactives show largest response in the series, negative = inhibition, usual class: inhibitors;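 further: the enzyme is Sfp with the accession as filed and its product quenches rhodamine fluorescence; potency means the concentration at half of the fitted maximal effect; 0% = enzyme reaction without inhibitor and -100% = no enzyme wells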
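Step 1, compound plus 15 nM Sfp-PPTase, 15 min, room temperature. Step 2, add rhodamine-CoA (5 uM) and BHQ-2-YbbR (12.5 uM). Step 3, read 525/598 nm fluorescence at 0 and 30 min.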
Coupling enz = inhibits coupling enzyme system, counter-screen for aldolase hits; activity change, negative = inhibition, % at 58.2 µM, hits read low; 0.67% of 290,000 active; AID 2472; coupling enzyme system counterscreen, AmpLite Red fluorescence; in the data active means activity change below about -30%
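Coupling enzymes only (glyceraldehyde-3-phosphate) + compound, at 57.5 uM final, 10 min RT; add substrate/coupling/AmpLite Red mix, 20 min RT; fluorescence ex 525/em 598 nm. Actives flag coupling-system interference.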
Tau fibril FP = inhibitors of human tau fibril formation | P10636 | K18 P301L tau heparin fibrillization, Alexa594 FP, 6 h | Potency, µM (titrated, usually from 57.7 µM), for inactives: at the highest dose activity, negative = inhibition, actives largely listed as inhibitors | 0.39% of 280,000 active; further: potency means the concentration at half of the fitted maximal effect; nearly all actives have a fitted effect of over 55% in size
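Quantitative HTS format: compounds meet 15 uM recombinant K18 P301L tau and Alexa 594-tau tracer in 100 mM sodium acetate pH 7; 20 uM heparin triggers fibrillization at 37 C over 6 hr; FP gives the signal.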
* = called active by the depositor; u = inconclusive; x = no result shown; [ ] = dose if it differs, or a comment. Unless noted, the call rests on the fitted dose curve; in most records, active means well fitted curve in the direction sought with a large enough effect; inconclusive means small, poorly fitted or top-dose-only effect, or another doubt; inactive means no such curve, though single readings can be large; an effect the other way counts as inactive or inconclusive. Unless noted, on the % scale 0 is the no-effect control and ±100 the full control effect.

SMILES	Tau ThT inhib	Tau fluor cs	Sfp inh	Coupling enz	Tau fibril FP
COc1ccc(NC(=O)Cc2cccc(F)c2)cc1S(=O)(=O)Nc1ccccc1Cl	x	14.1µM*[quencher]	18.1%	0.3	u
COc1cccc(CN(C)Cc2cc(=O)oc3cc(O)c(Cl)cc23)c1	x	x	79.4µM*	10.7	x
Cc1cccc(C(=O)Oc2csc(=S)n2C(=O)c2cccc(C)c2)c1	12.6µM*	-24.2%	44.7µM*	-0.5	-14.8%
COc1cccc(CNC(=O)CN(C)S(=O)(=O)c2cccc3cccnc23)c1	-9.9%	-16.7%	16.1%	0.4	-10.1%
O=C(CNc1ccc(Cl)cc1)c1ccc(Br)cc1	-15.0%	1.7%	7.0%	1.3	8.1%
Cc1cccc(Cc2c(C)[nH]c(=O)c(C#N)c2C)c1	4.4%	11.0%	10.5%	-1.4	3.9%
CCN(C(=O)CSc1nnc(-c2cc3occc3n2C)n1-c1ccccc1C)c1ccccc1	-10.8%	-3.1%	x	x	-2.0%
COc1cccc([C@H]2Nc3ccc(S(=O)(=O)Nc4cc(C)ccc4C)cc3[C@H]3C=CC[C@H]32)c1	u	u	x	x	4.3%
CCCc1cc(-c2[nH]ncc2-c2ccc3c(c2)OCCCO3)c(O)cc1O	u	10µM*[quencher]	13.0%	2.0	u
CC(=O)Nc1ccc(/C=N/Nc2nc3ccccc3[nH]2)cc1	u	1.2%	10µM*	0.6	11.6%
CCCCCCCC/C=C/CCCCCCCC(=O)NCCOP(=O)(O)O	x	x	4.4%	10.5	x
CCN(CC)C(=O)C1=C(C)Nc2nc3ccccc3n2C1c1cccc(Cl)c1 (stereo not given)	-15.2%	-17.4%	x	x	13.9%
COCCn1nnnc1C(c1ccccc1OC)N1CCN(c2ccccc2F)CC1 (stereo not given)	-9.1%	-4.6%	15.0%	0.3	0.5%
CC1CCCCC12NC(=S)N(c1ccccc1)N2 (stereo not given)	25.1µM*	-21.7%	17.8µM*	2.4	u
CCOc1cc([N+](=O)[O-])c2nc(N)sc2c1	20µM*	-20.7%	-0.2%	-0.3	3.4%
CC(C)CN1C(=O)/C(=C/c2cccs2)NC1=S	u	u	10.7%	0.5	10.7%
O=C(O)c1ccccc1C(=O)Nc1ccc(Br)c2cccnc12	16.1%	13.7%	39.8µM*	-22.3	4.1%
COC(=O)c1nn(-c2ccc(OC)cc2)c(=O)cc1Sc1ccc(C)cc1	-17.8%	-15.2%	4.1%	-10.9	-8.3%
O=C(N/N=C/c1ccccc1)C(=O)N/N=C/c1ccccc1	x	x	-2.9%	-0.4	x
CCOc1ccc(NC(=O)CC2C(=O)N(c3ccc(Cl)cc3)C(=O)N2Cc2cccs2)cc1 (stereo not given)	u	-17.6%	x	x	u
N#Cc1ccc(CN2CC3(CCN(C(=O)c4ccco4)CC3)C2)cc1	x	x	16.7%	0.0	x
COc1ccccc1-c1noc(CCC(=O)Nc2cc(C(F)(F)F)ccc2Cl)n1	-15.4%	-26.1%	17.8µM*	-1.0	0.9%
C/C(=N\NC(=O)Cc1csc(N2CCOCC2)n1)c1ccccc1	-7.8%	-9.6%	-8.7%	-0.4	3.7%
COc1ccc(-n2c(CN3CCN(c4ccccc4)CC3)nc3ccc([N+](=O)[O-])cc3c2=O)c(OC)c1	x	x	-18.3%	-4.0	x
O=c1cc(-c2ccccc2Cl)oc2c(NS(=O)(=O)c3cc(Cl)cc(Cl)c3O)ccc(O)c12	22.4µM*	u	-16.6%	7.4	31.6µM*
SMILES	Tau ThT inhib	Tau fluor cs	Sfp inh	Coupling enz	Tau fibril FP
O=C(O)C[CH2][Ge](=[O])[O][Ge](=[O])[CH2]CC(=O)O	x	x	17.8%	x	x
O=C(Cn1c(=O)n(Cc2ccc(Cl)cc2)c(=O)c2cccnc21)Nc1ccccc1C(F)(F)F	6.1%	3.1%	x	x	-16.9%
COc1ccc(Cl)cc1NC(=S)N(Cc1ccccc1C)CC1CCC(C(=O)O)CC1 (stereo not given)	-11.5%	-10.7%	56.2µM*	6.0	2.1%
COc1ccc(Cl)cc1NC(=O)CSc1nc2c(oc3ccccc32)c(=O)n1Cc1ccco1	12.6%	5.7%	x	x	u
c1ccc(-c2cnc(CSc3nnc4ccccn34)o2)cc1	-5.6%	3.6%	-5.0%	-37.5*	0.5%
CCOC(=O)C1CCCN(c2cc(NCCCO)c([N+](=O)[O-])c3nonc23)C1 (stereo not given)	-7.5%	13.3%	5.9%	-2.9	3.4%
Cc1[nH]c2ccccc2c1/C=N/NC(=O)c1cc(-c2cccs2)[nH]n1	5.62µM*	12.6µM*[quencher]	-5.6%	-6.1	u
Cn1c(CN2CCCCC2)c(C#N)c2ccccc21	-2.0%	-3.7%	10.1%	-0.5	-4.7%
CC(C)c1nc2sc3c(SCC(=O)NCc4ccco4)ncnc3c2c2c1CCC2	-3.4%	1.7%	25.1µM*	-5.1	-5.2%
Cc1ccc(CN2C(=O)SC(Nc3ccc(Cl)cc3)C2=O)cc1 (stereo not given)	-6.2%	u	x	x	u
O=c1c(O)c(-c2ccc(O)cc2O)oc2cc(O)cc(O)c12	12.6µM*	28.2µM*[quencher]	3.5%	-0.5	u
Clc1cccc(CSc2nnc(-c3cccnc3)n2Cc2ccco2)c1	1.0%	-0.6%	50.1µM*	-20.3	2.3%
Oc1ccc(/C=N/N(Cc2ccccc2)c2ccccc2)c(O)c1O	28.2µM*	28.2µM*[quencher]	56.2µM*	-28.3	u
COc1ccc(C(CNC(=O)Cn2c(=O)oc3ccccc32)N(C)C)cc1 (stereo not given)	x	x	20µM*	x	x
Cc1cc(Nc2ccc(C)c(Cl)c2)n2nc(Cc3ccccc3)nc2n1	-11.7%	4.1%	x	x	4.1%
CC(=O)c1ccc(NC(=O)CN2CCN(c3ncccn3)CC2)cc1	-5.6%	-4.7%	u	-54.8*	-1.9%
CCOC(=O)c1c(Nc2ccc(O)cc2)nnc(-c2ccccc2)c1-c1ccccc1	-6.3%	-21.8%	x	x	-6.2%
O=C(C[n+]1ccc(C(=O)N/N=C/c2ccc(OCc3ccccc3)cc2)cc1)c1ccccc1	6.31µM*	u	u	-1.9	0.4%
Cn1c(=O)c(C(=O)COC(=O)c2cc(-c3ccco3)nc3ccccc23)c(N)n(CC2CC2)c1=O	u	u	22.4µM*	0.5	-3.7%
COc1cc(O)c(C(=O)/C=C/c2ccc(OC)c(O)c2)c(OC)c1	3.16µM*	u	-37.8%	-1.9	-1.9%
COc1cccc(-c2oc3ccc(C)cc3c(=O)c2O)c1	u	-23.7%	x	x	-9.2%
Nc1nc(-c2ccccc2)c(N=Nc2cccnc2)s1	2.82µM*	u	1.1%	-4.5	4.2%
N#CC1=C(SCC(N)=O)NC2=C(C(=O)c3ccccc32)C1c1ccc(Cl)cc1 (stereo not given)	14.1µM*	u	2.4%	-1.7	u
COc1ccc(N=C2NN=C(c3ccc4c(c3)OCCO4)CS2)cc1	7.08µM*	u	u	2.4	u

Source: PubChem
